# aGlu spleen mod: qHTS Assay for Inhibitors and Activators of Human alpha-Glucosidase From Spleen Homogenate | human spleen homogenate, 4-MU-alpha-glucoside fluorescence | Potency, µM (highest dose often 79.9 µM), hits mostly inhibitors | actives 0.006% (n = 240,000) | AID 2112, 2009
#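 Compounds were titrated against alpha-glucosidase in spleen homogenate at pH 5.0, with 1 mM 4-methylumbelliferyl substrate for 40 min at 37 C. Reactions were quenched with pH 10 NaOH/glycine and fluorescence measured.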
# GAA glycogen mod: qHTS Assay for Inhibitors and Activators of Human alpha-Glucosidase Cleavage of Glycogen; AID 2100, 2009; Potency, µM (series often up to 76.4 µM), most hits filed as inhibitors; actives 0.38% (n = 300,000); Lysosomal alpha-glucosidase (Homo sapiens), P10253; recombinant GAA, glycogen substrate, Amplex Red glucose oxidase fluorescence;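 note: the screen sought inhibitors and activators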
#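 Recombinant enzyme (4 nM final) with compounds titrated up to 77 uM and bovine liver glycogen (30 ug) in citrate pH 5.0, 0.01% Tween-20, 37 C 40 min. Released glucose detected by Amplex Red/glucose oxidase (Ex 573/Em 610); AC50 from Hill fits.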
# GAA inhib: qHTS Assay for Inhibitors of Human alpha-Glucosidase as a Potential Chaperone Treatment of Pompe Disease | Lysosomal alpha-glucosidase (Homo sapiens), P10253 | purified human GAA, 4-MU-alpha-glucoside fluorescence | Potency, µM (titrated, usually from 76.9 µM), usual class: inhibitors | actives 0.005% (n = 200,000) | AID 1466, 2008
#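 Activity normalized between no-enzyme (basal) and enzyme-only wells. Conditions: 4 nM human enzyme, 400 uM fluorogenic substrate, citrate/phosphate pH 5.0 with Tween-20, 20 min room temperature, compounds up to 77 uM.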
# CXXC DNA block: qHTS Fluorescence Polarization Assay for Inhibitors of MLL CXXC domain - DNA interaction; MLL-CXXC / FITC-HOXA9 DNA fluorescence polarization; Histone-lysine N-methyltransferase 2A (Homo sapiens), Q03164; Potency, µM (highest dose often 115 µM), most hits filed as inhibitors; actives 0.037% (n = 290,000); active = well fitted inhibition curve with a large enough effect in the polarisation, with a control signal flat, not every such curve was filed as active; inconclusive = small, poorly fitted or top-dose-only effect, or effect the other way, or a change in a side signal; inactive = no such curve, though single readings can be large or run the other way; the % refers to the polarisation
#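 Steps: dispense CXXC domain solution (7 uM) → pin compounds or unlabeled HOX-A9 DNA control → 5 min ambient → add FLSN-HOX-A9 solution (50 nM) → spin → 30 min ambient → fluorescence polarization. Tris pH 7.5/NaCl/DTT/BSA buffer.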
# Menin MLL FP FL: qHTS Assay for Inhibitors Targeting the Menin-MLL Interaction in MLL Related Leukemias: Competition With Fluorescein Labeled MLL-derived Peptide; Fluorescence polarization, fluorescein-MLL peptide displacement from menin; FP activity change, % at 61.4 µM; 290,000 tested, under 10 active; AID 1766, 2009; active = well fitted curve in the direction sought with a large enough effect in the polarisation, not every such curve was filed as active; inconclusive = small, poorly fitted or top-dose-only effect, or effect the other way, or a change in a side signal; inactive = no such curve, though single readings can be large or run the other way; the % refers to the polarisation
# Menin MLL FP TR: qHTS Assay for Inhibitors Targeting the Menin-MLL Interaction in MLL Related Leukemias: Competition With Texas Red Labeled MLL-derived Mutant Peptide; AID 1768, 2009; Menin + Texas Red MLL mutant peptide, fluorescence polarization; O00255; actives 0.23% (n = 270,000); Potency, µM (titrated, usually from 61.6 µM), most hits filed as inhibitors; active = well fitted inhibition curve with a large enough effect in the polarisation, with a control signal flat, not every such curve was filed as active; inconclusive = small, poorly fitted or top-dose-only effect, or effect the other way, or a change in a side signal; inactive = no such curve, though single readings can be large or run the other way; the % refers to the polarisation
# MLL CXXC Fl: qHTS Fluorescence Polarization (FP) Assay for Inhibitors of MLL CXXC domain - DNA interaction: Fluorescein FP; shares compounds with CXXC DNA block; MLL CXXC-DNA binding, fluorescein FP; Potency, µM (highest dose often 345 µM), actives largely listed as inhibitors; actives 70% (n = 200); AID 624160, 2012; note: nearly all actives have a fitted effect of over 80% in size
# MLL CXXC TxRed: qHTS Fluorescence Polarization (FP) Assay for Inhibitors of MLL CXXC domain - DNA interaction: Texas Red FP; shares compounds with CXXC DNA block; MLL CXXC-DNA binding, Texas Red fluorescence polarization; Potency, µM (series often up to 345 µM), actives largely listed as inhibitors; actives 40% (n = 200); AID 624161, 2012; note: nearly all actives have a fitted effect of over 75% in size
# MLL CXXC TRF: qHTS Fluorescence Polarization (FP) Assay for Inhibitors of MLL CXXC domain - DNA interaction: HTRF Assay; MLL CXXC-DNA binding, HTRF, biochemical; Potency, µM (highest dose often 172 µM), usual class: inhibitors; actives 30% (n = 210); shares compounds with CXXC DNA block; note: nearly all actives have a fitted effect of over 80% in size
# Numbers stand for hits; . = inactive; ? = inconclusive; / = not tested or not shown. The list is not random: actives were taken first. Their share in the collection is about 0.45%. Unless noted, calls come from the whole dose curve; as a rule, active = well fitted curve in the direction sought with a large enough effect; inconclusive = small, poorly fitted or top-dose-only effect, or another doubt; inactive = no such curve, though single readings can be large; an effect the other way counts as inactive or inconclusive.
SMILES,aGlu spleen mod,GAA glycogen mod,GAA inhib,CXXC DNA block,Menin MLL FP FL,Menin MLL FP TR,MLL CXXC Fl,MLL CXXC TxRed,MLL CXXC TRF
O=C(O)/C=C/C(=O)Nc1ccc(C(=O)c2ccccc2)cc1,.,.,.,.,.,?,/,/,/
C/C(=N\Nc1nc2ccccc2c(=O)n1O)c1ccco1,/,.,/,?,.,.,?,?,?
CCn1c(=O)cc(OCC(=O)N2CCN(c3ccc(C)cc3)C(C)C2)c2ccccc21 (stereo not given),/,.,/,/,/,/,/,/,/
O=[N+]([O-])c1ccc(-c2cn3nc(-c4ccccc4)c(-c4ccccc4)nc3n2)cc1,.,.,/,?,?,/,/,/,/
CCOC(=O)c1c(NC(C)=O)sc2c(OCCN(CC)CC)c(Br)ccc12,.,.,.,35µM,.,?,113µM,.,.
COc1cc(/C=C2\C(=O)NN(c3ccc(C)cc3)C2=O)cc([N+](=O)[O-])c1O,.,?,.,22µM,.,?,18µM,89µM,.
COc1cc(NC(=O)N2CCC(CN3CCOCC3)CC2)cc(OC)c1OC,/,.,/,/,/,/,/,/,/
CCOC(=O)COc1ccc(/C=C2/C(=O)NN(c3ccc(F)cc3)C2=O)cc1OC,/,?,/,?,.,.,?,?,.
CCc1sc(C(C2C(=O)CC(C)(C)CC2=O)C2C(=O)CC(C)(C)CC2=O)cc1[N+](=O)[O-],.,.,.,?,.,.,.,113µM,31µM
COc1ccc(C(C[N+](=O)[O-])C2(c3ccc(OC)c(OC)c3)C(=O)c3ccccc3C2=O)cc1 (stereo not given),.,.,?,?,.,.,.,.,.
Cc1ccc(Sc2c(C)nn(C(C)(C)C)c2OC(=O)CC(C)C)cc1,/,.,/,/,/,/,/,/,/
Cc1ccccc1S(=O)(=O)NC1OC(=O)C(Cl)=C1Cl (stereo not given),.,.,.,?,.,.,45µM,159µM,?
COc1ccc(O)c(-c2cc(-c3ccc(F)cc3)n[nH]2)c1,/,.,/,.,.,?,/,/,/
CCCN(CCC)CCNC(=O)c1sc2nc3n(c(=O)c2c1C)CCCCC3,/,.,/,/,/,/,/,/,/
CCc1nnc(SCc2nc(-c3ccc(OC)cc3)oc2C)c2cc3sccc3n12,/,.,/,/,/,/,/,/,/
N#CC(C#N)=C1C=C2C=C(N3CCCCC3)CCC2CC1 (stereo not given),.,.,.,?,/,?,0.14µM,126µM,.
O=[N+]([O-])c1cccc(-c2cn3nc(-c4ccccc4)c(-c4ccccc4)nc3n2)c1,.,.,.,40µM,?,/,179µM,.,.
O=C1c2ccccc2-c2n[nH]c3cccc1c23,.,/,/,?,?,?,36µM,?,.
Cc1ccccc1S(=O)(=O)NC1OC(=O)C(Oc2ccccc2)=C1Br (stereo not given),.,.,.,?,.,?,/,/,/

# Screening results (PubChem BioAssay)
